From the supplement of paper PMC8975748
Counter-ions that a name gives are not always drawn. ± gives the standard deviation of the averaged measurements.

What was measured:
[1] = tested on: Saccharomyces cerevisiae BY4741 SeMeCo community; assay: z-score of prototroph abundance vs DMSO median; higher = larger share of this subpopulation than in DMSO controls; conditions: 10 µM; 24 h; SM minimal medium; subpopulation (auxotrophy): Prototroph
In short: (§1)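 Automated confocal microscopy of paraformaldehyde-fixed cells was used to follow a Saccharomyces cerevisiae BY4741 community carrying four plasmids, each restoring one auxotrophy and encoding a distinct fluorescent protein. The community was pre-grown overnight to OD600 1.0, diluted to 0.3, and added at 70 µl to 384-well plates acoustically predosed with library drugs (10 µM final) for 24 h of growth in minimal SM medium. Single-auxotroph fluorescent strains set thresholds and autofluorescence correction, and each subpopulation's abundance was scored as a z-score against the vehicle-well median.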

[2] = tested on: Saccharomyces cerevisiae BY4741 SeMeCo community; assay: z-score of subpopulation abundance vs DMSO median, subpopulation auxotrophic for M; higher = larger share of this subpopulation than in DMSO controls; conditions: 10 µM; 24 h; SM minimal medium; subpopulation (auxotrophy): M
In short: as §1

[3] = tested on: Saccharomyces cerevisiae BY4741 SeMeCo community; assay: z-score of subpopulation abundance vs DMSO median, subpopulation auxotrophic for L; higher = larger share of this subpopulation than in DMSO controls; conditions: 10 µM; 24 h; SM minimal medium; subpopulation (auxotrophy): L
In short: as §1

[4] = tested on: Saccharomyces cerevisiae BY4741 SeMeCo community; assay: z-score of subpopulation abundance vs DMSO median, subpopulation auxotrophic for U; higher = larger share of this subpopulation than in DMSO controls; conditions: 10 µM; 24 h; SM minimal medium; subpopulation (auxotrophy): U
In short: as §1

[5] = tested on: Saccharomyces cerevisiae BY4741 SeMeCo community; assay: z-score of subpopulation abundance vs DMSO median, subpopulation auxotrophic for H; higher = larger share of this subpopulation than in DMSO controls; conditions: 10 µM; 24 h; SM minimal medium; subpopulation (auxotrophy): H
In short: as §1

[6] = tested on: Saccharomyces cerevisiae BY4741 SeMeCo community; assay: z-score of subpopulation abundance vs DMSO median, subpopulation auxotrophic for LU; higher = larger share of this subpopulation than in DMSO controls; conditions: 10 µM; 24 h; SM minimal medium; subpopulation (auxotrophy): LU
In short: as §1

[7] = tested on: Saccharomyces cerevisiae BY4741 SeMeCo community; assay: z-score of subpopulation abundance vs DMSO median, subpopulation auxotrophic for HM; higher = larger share of this subpopulation than in DMSO controls; conditions: 10 µM; 24 h; SM minimal medium; subpopulation (auxotrophy): HM
In short: as §1

[8] = tested on: Saccharomyces cerevisiae BY4741 SeMeCo community; assay: z-score of subpopulation abundance vs DMSO median, subpopulation auxotrophic for HU; higher = larger share of this subpopulation than in DMSO controls; conditions: 10 µM; 24 h; SM minimal medium; subpopulation (auxotrophy): HU
In short: as §1

[9] = tested on: Saccharomyces cerevisiae BY4741 SeMeCo community; assay: z-score of subpopulation abundance vs DMSO median, subpopulation auxotrophic for UM; higher = larger share of this subpopulation than in DMSO controls; conditions: 10 µM; 24 h; SM minimal medium; subpopulation (auxotrophy): UM
In short: as §1

[10] = tested on: Saccharomyces cerevisiae BY4741 SeMeCo community; assay: z-score of subpopulation abundance vs DMSO median, subpopulation auxotrophic for HL; higher = larger share of this subpopulation than in DMSO controls; conditions: 10 µM; 24 h; SM minimal medium; subpopulation (auxotrophy): HL
In short: as §1

[11] = tested on: Saccharomyces cerevisiae BY4741 SeMeCo community; assay: z-score of subpopulation abundance vs DMSO median, subpopulation auxotrophic for HLU; higher = larger share of this subpopulation than in DMSO controls; conditions: 10 µM; 24 h; SM minimal medium; subpopulation (auxotrophy): HLU
In short: as §1

[12] = tested on: Saccharomyces cerevisiae BY4741 SeMeCo community; assay: z-score of subpopulation abundance vs DMSO median, subpopulation auxotrophic for HLM; higher = larger share of this subpopulation than in DMSO controls; conditions: 10 µM; 24 h; SM minimal medium; subpopulation (auxotrophy): HLM
In short: as §1

[13] = tested on: Saccharomyces cerevisiae BY4741 SeMeCo community; assay: z-score of subpopulation abundance vs DMSO median, subpopulation auxotrophic for HUM; higher = larger share of this subpopulation than in DMSO controls; conditions: 10 µM; 24 h; SM minimal medium; subpopulation (auxotrophy): HUM
In short: as §1

[14] = tested on: Saccharomyces cerevisiae BY4741 SeMeCo community; assay: z-score of subpopulation abundance vs DMSO median, subpopulation auxotrophic for LUM; higher = larger share of this subpopulation than in DMSO controls; conditions: 10 µM; 24 h; SM minimal medium; subpopulation (auxotrophy): LUM
In short: as §1

[15] = tested on: Saccharomyces cerevisiae BY4741 SeMeCo community; assay: z-score of subpopulation abundance vs DMSO median, subpopulation auxotrophic for HLUM; higher = larger share of this subpopulation than in DMSO controls; conditions: 10 µM; 24 h; SM minimal medium; subpopulation (auxotrophy): HLUM
In short: as §1

[16] = tested on: Saccharomyces cerevisiae BY4741 SeMeCo community; assay: mean cell size (pixel area) (pixels); higher = larger cells; conditions: 10 µM; 24 h; SM minimal medium
In short: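 In this assay, mean cell pixel area per well was obtained from automated confocal images of paraformaldehyde-fixed yeast analysed in Harmony. The cells were a Saccharomyces cerevisiae BY4741 community with four plasmids, each complementing one auxotrophy and carrying a fluorescent marker, grown for 24 h in SM medium with drug at a final 10 µM in 384-well plates. Values are averaged across 3 replicates. Same SeMeCo high-content imaging drug screen: Selleck FDA-approved drugs at 10 µM, 24 h in SM medium, 384-well plates, 3 replicates.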

[17] = tested on: Saccharomyces cerevisiae BY4741 SeMeCo community; assay: z-score of subpopulation abundance vs DMSO median, subpopulation auxotrophic for LM; higher = larger share of this subpopulation than in DMSO controls; conditions: 10 µM; 24 h; SM minimal medium; subpopulation (auxotrophy): LM
In short: as §1

SMILES	z-score of prototroph abundance [1]	z-score of subpopulation abundance [2]	z-score of subpopulation abundance [3]	z-score of subpopulation abundance [4]	z-score of subpopulation abundance [5]	z-score of subpopulation abundance [6]	z-score of subpopulation abundance [7]	z-score of subpopulation abundance [8]	z-score of subpopulation abundance [9]	z-score of subpopulation abundance [10]	z-score of subpopulation abundance [11]	z-score of subpopulation abundance [12]	z-score of subpopulation abundance [13]	z-score of subpopulation abundance [14]	z-score of subpopulation abundance [15]	mean cell size [16]	z-score of subpopulation abundance [17]
OC(Cn1cncn1)(Cn1cncn1)c1ccc(F)cc1F [Fluconazole]	2.13	-1.85	-0.88	-0.29	-2.16	-1.41	-1.78	-1.49	-0.52	-1.18	-1.51	-1.07	-1.16	-0.64	-1.38		
O=C(O)c1cn(C2CC2)c2cc(N3CCNCC3)c(F)cc2c1=O [Ciprofloxacin hydrochloride hydrate]	-0.74	0.57	-0.22	0.96	-0.88	0.43	0.16	0.3	0.65	-0.26	0.36	0.11		0.41	0.98	12.4 ± 0.27	-0.37
CCN1CCC[C@H]1CNC(=O)c1cc(S(N)(=O)=O)ccc1OC [Levosulpiride]	0.49	-0.33	-0.4	0.41	-0.73	0.1	-0.96	-0.27	0.08	-0.21	-1.02	-0.19		0.3	-0.54	12.5 ± 0.17	-0.65
NC12CC3CC(CC(C3)C1)C2 [Amantadine HCl]		0.52	-0.67	0.19	-0.11	-0.18	-0.31	-0.11			-0.31	-0.47	-0.08		-0.01		-0.26
CCC(C)C1OC2(CCC1C)CC1CC(CC=C(C)C(OC3CC(OC)C(OC4CC(OC)C(O)C(C)O4)C(C)O3)C(C)C=CC=C3COC4C(O)C(C)=CC(C(=O)O1)C34O)O2 (stereo not drawn) [Ivermectin]		-0.12	-0.07	0.12	1.41	-0.12	1.17	1.39	1.13	0.26	2.13	0.72	2.99	1.28	0.72		0.26
CCOC(=O)C1=C(COCCN)NC(C)=C(C(=O)OC)C1c1ccccc1Cl (stereo not drawn) [Amlodipine Besylate]	2.4	5.2	2.94	-6.89	3.81	-6.85	4.12	-7.3	-8.17	4.37	-3.58	5.98		-4.74	-1.58	12.6 ± 0.18	6.36
CN1[C@@H](CC(=O)c2ccccc2)CCC[C@H]1C[C@H](O)c1ccccc1 [Lobeline hydrochloride]	0.02	1.16	-0.58	0.36	-0.65	-0.23	0.17	-0.75	0.92	-0.13	-0.94	-0.48	0.22	-0.75			
NC[C@H]1O[C@H](O[C@H]2[C@H](O)[C@@H](O[C@H]3O[C@H](CO)[C@@H](O)[C@H](N)[C@H]3O)[C@H](N)C[C@@H]2N)[C@H](O)[C@@H](O)[C@@H]1O [Kanamycin sulfate]	-0.43	0.84	1.91	-0.55	1.26	-0.08	1.34	-0.5	-0.15		0.63	-0.02	0.21				1.55
C[C@]12CC[C@@H]3c4ccc(O)cc4C[C@@H](CCCCCCCCC[S+]([O-])CCCC(F)(F)C(F)(F)F)[C@H]3[C@@H]1CC[C@@H]2O (stereo partly drawn) [Fulvestrant]	-1.17	0.89	1.23	-0.43	0.56	0.81	0.9	0.88	0.53	0.87	1.48	0.89		1.7	1.35	12.4 ± 0.074	1.39
COc1ccc(CN2CCN(C(c3ccc(F)cc3)c3ccc(F)cc3)CC2)c(OC)c1OC [Lomerizine 2HCl]	-0.1	-0.52	0.3	0.28	-0.09	-0.08	0.78	0.22		0.04	0.88	0.32	-0.52	-0.31			
CN(C)[C@@H]1C(=O)C(C(N)=O)=C(O)[C@@]2(O)C(=O)C3=C(O)c4c(O)ccc(Cl)c4[C@@H](O)[C@H]3C[C@@H]12 [Demeclocycline HCl]	0.9	-1.78	-0.08	0.03	0.67	-0.08	-1		-0.64		-0.4	-0.17	-1	-0.57	-0.17		-0.4
O=C(O)c1cc(/N=N/c2ccc(O)c(C(=O)O)c2)ccc1O [Olsalazine Sodium]	1.33	-0.62	-0.47		-0.62	-0.37	-1.16	-0.74	-1.01		-1.31	-1.25	-0.73	-0.7	-0.84		-0.58
CC(C)COc1ccc(CNC(=O)N(Cc2ccc(F)cc2)C2CCN(C)CC2)cc1 [Pimavanserin]	-0.05	1.1	-1.18	0.22	-0.39	0.32	-0.22			0.41	-0.54	0.27	-0.82	-0.56	-0.3		-0.48
COc1cccc2c1C(=O)c1c(O)c3c(c(O)c1C2=O)CC(O)(C(=O)CO)CC3OC1CC(N)C(O)C(C)O1 (stereo not drawn) [Doxorubicin (Adriamycin) HCl]	-3.54	-6.37	0.99	4.2	4.08	8.06		8.36	0.38	2.67	12.3	2.16	2.39	4.19	12.9		-0.36
